The panel holds about 83,000 compounds, 20% with a hit somewhere; the sample as a whole holds those more often.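 Plates (96-well) were seeded with cells, treated with compound at one concentration, and incubated for 48 hours before percent growth was determined.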
What was measured:
Assay in all cases: NCI-60 one-dose screen, 48 h (100 = growth as untreated, 0 = no growth, -100 = all killed); active = growth percent below 10; inactive = the rest
[1] = test system: HCT-15 colon; conditions: 10 µM unless noted
[2] = test system: HT29 colon; conditions: 10 µM unless noted
[3] = test system: SNB-75 CNS; conditions: 10 µM unless noted
[4] = test system: SNB-19 CNS; conditions: 10 µM unless noted
[5] = test system: PC-3 prostate; conditions: 10 µM unless noted
[6] = test system: SK-MEL-5 melanoma; conditions: 10 µM unless noted
[7] = test system: UACC-62 melanoma; conditions: 10 µM unless noted
[8] = test system: LOX IMVI melanoma; conditions: 10 µM unless noted
[9] = test system: SK-MEL-2 melanoma; conditions: 10 µM unless noted
[10] = test system: SN12C renal; conditions: 10 µM unless noted
[11] = test system: UO-31 renal; conditions: 10 µM unless noted
[12] = test system: TK-10 renal; conditions: 10 µM unless noted
[13] = test system: ACHN renal; conditions: 10 µM unless noted
[14] = test system: CAKI-1 renal; conditions: 10 µM unless noted
[15] = test system: A498 renal; conditions: 10 µM unless noted
[16] = test system: MOLT-4 leukemia; conditions: 10 µM unless noted
[17] = test system: SK-MEL-28 melanoma; conditions: 10 µM unless noted
[18] = test system: EKVX NSCLC; conditions: 10 µM
[19] = test system: CCRF-CEM leukemia; conditions: 10 µM
[20] = test system: U251 CNS; conditions: 10 µM unless noted

Measured: growth

CCCCCCC(C(=O)OCC)(C(=O)OCC)C1CCCCCC1
inactive: [1] 97.5% | [2] 98.1% | [3] 83.7% | [4] 99.2% | [5] 102% | [6] 100% | [7] 101% | [8] 101% | [9] 114% | [10] 101% | [11] 90.6% | [12] 102% | [13] 101% | [14] 89.9% | [15] 96.7% | [16] 104%

CN1NC(c2ccccc2)NN(C)C1=O
inactive: [1] 96.6% | [2] 107% | [3] 77.8% | [4] 97.2% | [5] 88.6% | [6] 97.8% | [7] 91.6% | [8] 92.5% | [17] 107% | [9] 110% | [10] 98.4% | [12] 114% | [13] 95.1% | [14] 85.4% | [15] 119%

COc1nc(OC)nc(-c2cc(-c3cc(OC)c(OC)c(OC)c3)no2)n1
inactive: [1] 103% | [2] 100% | [3] 97.2% | [4] 96.9% | [5] 86.3% | [6] 88.2% | [7] 97.6% | [8] 104% | [9] 108% | [18] 103% | [10] 94.6% | [11] 71.3% | [12] 101% | [13] 108% | [14] 96.1% | [15] 82.5% | [19] 91.3% | [16] 92.6%

Br/C(=N\Nc1nn[nH]n1)c1ccccc1
inactive: [1] 96.6% | [2] 110% | [3] 80.8% | [20] 99.6% | [5] 96.1% | [6] 102% | [7] 101% | [8] 86.3% | [17] 109% | [9] 90.9% | [10] 98.7% | [11] 78.6% | [13] 92.7% | [14] 92.5% | [15] 114% | [16] 105%

Cc1ccc(S(=O)(=O)N/N=C2\CC3CCC2C3)cc1 (configuration not stated)
inactive: [1] 96% | [2] 108% | [3] 85.7% | [4] 101% | [5] 95.8% | [6] 99.8% | [7] 103% | [8] 103% | [17] 109% | [9] 108% | [10] 99.9% | [11] 93.9% | [12] 122% | [13] 94.7% | [14] 101% | [15] 97.7% | [19] 100% | [16] 109%

CC(=O)C(CO)C(=O)Nc1ccccc1 (configuration not stated)
inactive: [1] 98.8% | [2] 101% | [3] 63.3% | [4] 101% | [5] 102% | [6] 103% | [7] 98.2% | [8] 83.7% | [17] 99.8% | [9] 90.4% | [10] 101% | [11] 106% | [12] 109% | [13] 93.3% | [14] 94.8% | [19] 99.2% | [16] 102%

O=C(CN1CCN(c2cccc(Cl)c2)CC1)N1CCN(c2nnc(-c3ccc(Cl)cc3)c(-c3ccc(Cl)cc3)n2)CC1
inactive: [1] 52.9% | [2] 59.3% | [3] 97.6% | [4] 77.6% | [5] 25.4% | [6] 61.6% | [7] 71.4% | [8] 71.5% | [17] 93.8% | [18] 59% | [10] 75.7% | [12] 90.2% | [13] 65.3% | [14] 105% | [15] 63.1% | [19] 48.7% | [16] 36.4%

CCOC(=O)c1cc(C(=O)c2ccc(Br)cc2)n2cc(C)cc(C)c12
inactive: [1] 95.5% | [2] 82.3% | [3] 82.8% | [4] 87% | [5] 84.1% | [6] 96.2% | [7] 89.3% | [8] 92.3% | [17] 98.5% | [9] 91.3% | [18] 99.5% | [11] 86.8% | [12] 114% | [13] 104% | [14] 82.1% | [15] 78.4% | [19] 83.9% | [16] 98.9%

CC(=O)N1CCN(CCNC(=O)n2cc(-c3ccncc3)c(-c3ccc(O)c(Cl)c3)n2)CC1
inactive: [1] 118% | [2] 103% | [3] 81.4% | [4] 120% | [5] 171% | [6] 107% | [7] 91.3% | [8] 109% | [18] 133% | [10] 102% | [11] 131% | [12] 87.2% | [13] 105% | [14] 136% | [15] 118% | [19] 95.8% | [16] 85.8%

— PubChem BioAssay (NCI)
